# Assay results: PubChem BioAssay (EPA / NIEHS)
# Where a structure was tested more than once in an assay, its records may differ in their call. Activity calls are given as the source filed them. Rule for the calls: active = hit-call score of the fitted dose curve at least 0.9, where 1 is the maximum; inactive = score below 0.9.
# Read-out: Interleukin-8 (IL8), CXCL8 (gene 3576)
# Assay: BSK_KF3CT_IL8: BioMAP Diversity Plus: KF3CT Assay for Interleukin-8 (IL8) Biomarker Activity (AID 2284254)
# Details: primary human keratinocytes with fibroblasts
# Experimental: BSK_KF3CT is a cell-based, multiplexed-readout assay that uses keratinocytes and foreskin fibroblasts, a human skin primary cell co-culture, with measurements taken at 24 hours after chemical dosing in a 96-well plate.BSK_KF3CT_IL8 is an assay component measured in the BSK_KF3CT assay. It measures IL-8 antibody related to regulation of gene expression using ELISA technology.Data from the assay component BSK_KF3CT_IL8 was analyzed at the endpoint, BSK_KF3CT_IL8, in the positive analysis fitting direction relative to DMSO as the negative control and baseline of activity. Using a type of binding reporter, gain or loss-of-signal activity can be used to understand protein changes. To generalize the intended target to other relatable targets, this assay endpoint is annotated to the 'cytokine' intended target family, where the subfamily is 'interleukins'.
# The levels of cell surface (or secreted, indicated by the prefix "s") biomarker endpoints were measured by ELISA. Overt cytotoxicity to cells in confluent adherent cultures (all systems other than the BT system) was assessed by measuring total protein levels using sulforhodamine B (SRB) staining in parallel cultures at the time of biomarker measurements, indicated as SRB endpoints. For proliferation assays for adherent cell types, individual cell types are cultured at sub-confluence and relative cell numbers quantified by SRB staining at time points optimized for each system (48 h: 3C and CASM3C systems; 72 h: BT and HDF3CGF systems; 96 h: SAg system). SRB was performed by staining cells with 0.1% SRB after fixation with 10% TCA and reading wells at 560 nm.Viability and proliferation of PBMC (T cells) was quantified by Alamar Blue reduction for the SAg and BT systems. For PBMC viability (referred to as PBMC Cytotoxicity within the assay endpoint names), cells were plated (75,000/well in a 96-well plate) and then chemical samples added for 1 h before addition of activators, SEB and TSST-1 (20 ng/mL final concentration each). Cells were incubated for 90 h. Then, Alamar Blue (20 uL/well) (Invitrogen, Cat DAL1100) was added for 6 h, and the plates were read with a fluorescence microplate reader at 546/580 nm (excitation/emission). For PBMC proliferation, cells were plated and activated as above but incubated for only 16 h prior to addition of Alamar Blue. Plates were read after 6 h.
SMILES,outcome,AC50
CCCO[Si](OCCC)(OCCC)OCCC,inactive,–
O=C(O)C(F)(F)OC(F)(F)C(F)(F)OC(F)(F)C(F)(F)C(F)(F)C(F)(F)F,inactive,42.7 µM (active)
O=S(=O)(O)C(F)(F)C(F)(F)OC(F)(F)C(F)(F)F,inactive,–
CC(C)CCCC(C)(C)O,inactive,–
CC(C)(CO)CO,inactive,–
C=C(F)C(=O)OC(C(F)(F)F)C(F)(F)F,inactive,–
OCC(F)(OC(F)(F)C(F)(OC(F)(F)C(F)(F)C(F)(F)F)C(F)(F)F)C(F)(F)F (stereo not given),inactive,4.96 µM (active)
CC(=O)c1ccc(C)cc1,inactive,–
C=C(C)C(=O)OCCC(F)(F)C(F)(F)C(F)(F)C(F)(F)C(F)(F)C(F)(F)C(F)(F)C(F)(F)F,inactive,–
O=C(O)C(F)(F)C(F)(F)C(F)(F)C(F)(F)C(F)(F)C(F)(F)C(F)(F)C(F)F,inactive,–
CCn1cc(C(=O)O)c(=O)c2ccc(C)nc21,inactive,–
CCCCN(CCO)CCO,inactive,–
c1ccc(OCCOc2ccccc2)cc1,inactive,–
